Hit rate of the full screen: of about 360,000 compounds, about 8,200 (2.3%) were called active. No stated cut-off is given here; in the data, active means inhibition above about 27%; inactive means the rest. This excerpt belongs to a sample that is enriched for actives.
These compounds were tested against Fructose-bisphosphate aldolase (Mycobacterium tuberculosis (strain ATCC 25618 / H37Rv)) (UniProt P9WQA3) (assay: M. tuberculosis aldolase activity blockers – biochemical, fluorescence, strain H37Rv, primary screen (AID 588726;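 further: 0% = vehicle and 100% = reference inhibitor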)). Conditions: purified M. tuberculosis FBA, fluorescence read-out, at 1 µM, hits give high values.
Fructose-bisphosphate aldolase (Mycobacterium tuberculosis (strain ATCC 25618 / H37Rv)), sequence (P9WQA3 whole entry, looked up): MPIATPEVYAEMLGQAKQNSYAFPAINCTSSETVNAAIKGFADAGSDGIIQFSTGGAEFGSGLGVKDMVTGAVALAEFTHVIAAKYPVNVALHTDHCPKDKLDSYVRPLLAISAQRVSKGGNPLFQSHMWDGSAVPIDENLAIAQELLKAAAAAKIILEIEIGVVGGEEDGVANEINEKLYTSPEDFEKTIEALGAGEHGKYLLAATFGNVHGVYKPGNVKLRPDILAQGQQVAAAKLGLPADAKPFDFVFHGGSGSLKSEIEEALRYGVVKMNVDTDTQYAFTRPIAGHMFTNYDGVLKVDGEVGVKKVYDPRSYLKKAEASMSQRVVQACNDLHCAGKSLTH

Row | SMILES | inhibition
1 | COc1ccc(OC)c(S(=O)(=O)Nc2ccccc2F)c1 | -2.78% (inactive)
2 | O=C(CSc1nnc(-c2ccncc2)o1)NCc1ccc(Cl)cc1 | -1.06% (inactive)
3 | COCCNC(=O)c1ccccc1-c1nc(-c2ccccc2Cl)no1 | 0.39% (inactive)
4 | O=[N+]([O-])c1cccc(/C=N/Nc2ncc(Br)cn2)c1 | 144% (active)
5 | O=C(NC1CCCC1)C1CC(=O)N(c2ccc(F)cc2)C1 (centres undefined) | -3.06% (inactive)
6 | CN(CCOc1ccccc1)C(=O)c1cc(-c2ccco2)nc2ccccc12 | 29.6% (active)
7 | CCNC(=S)N(CCN(CC)CC)Cc1cc2cc3c(cc2[nH]c1=O)OCO3 | 32.3% (active)
8 | CCCCNc1nc2ccccc2nc1NS(=O)(=O)c1cccs1 | 6.38% (inactive)
9 | O=C(N/N=C/c1cccc2cccnc12)[C@H]1C[C@@H]1c1ccccc1 | -0.16% (inactive)
10 | COc1cc(C(=O)NC2CCN(C)CC2)ccc1Nc1ncc2c(n1)N(C1CCC(O)CC1)CCC(=O)N2C (centres undefined) | 1.68% (inactive)
11 | COc1cc(Br)cc(/C=N/c2ncn[nH]2)c1O | -0.39% (inactive)
12 | CCNC(=S)Nc1ccc2c(c1)c(=O)n(C)n2Cc1ccc(Cl)cc1 | 59.7% (active)
13 | O=C(CCCN1C(=O)c2cccc3cccc(c23)C1=O)N1CCN(Cc2ccc3c(c2)OCO3)CC1 | 10.2% (inactive)
14 | COc1ccc(OC)c(-c2c(=O)n(OCc3ccccc3Br)c3ccccc3[n+]2[O-])c1 | -1.19% (inactive)
15 | Cc1ccccc1N1CCN(CCCN2C(=O)C3CCCCN3C2=O)CC1 (centres undefined) | 0.31% (inactive)
16 | CCN(CC)C(=O)C1=C(C)N(Cc2ccc(F)cc2)C(=O)C(CC(=O)NC2CCCC2)C1 (centres undefined) | -1.29% (inactive)
17 | COc1cccc(NC(=O)CN(C)C(=O)Cc2ccc(Cl)cc2Cl)c1 | -2.96% (inactive)
18 | C/C(=N\NC(=O)c1cc(-c2ccc(O)cc2)nc2ccccc12)c1cccnc1 | 0.88% (inactive)
19 | O=C(Cc1cccs1)NCc1cccc(C(F)(F)F)c1 | 2.86% (inactive)
20 | COc1cc(OC)c(C2=NOC(C(=O)Nc3c(C)n(C)n(-c4ccccc4)c3=O)C2)cc1Cl (centres undefined) | -0.74% (inactive)
21 | CC(=O)N1CCN(S(=O)(=O)c2ccc(C)c([N+](=O)[O-])c2)C1C(C)C (centres undefined) | -1.36% (inactive)
22 | Cn1c(CCc2ccccc2)nnc1SCC(N)=O | -0.79% (inactive)
23 | O=C(COc1ccc(Cl)cc1Cl)NCCCNC(=O)c1cnccn1 | 4.96% (inactive)
24 | CC(C)C(OC(=O)c1cccs1)C(=O)NC1CCCCC1 (centres undefined) | 3.33% (inactive)

Row | SMILES | inhibition
25 | COc1cccc2oc(CCc3ccccc3)cc(=O)c12 | 33.4% (active)
26 | O=C(NCC(c1cccs1)N1CCOCC1)c1cc(-c2ccccn2)nc2ccccc12 (centres undefined) | 5.77% (inactive)
27 | CC1=CC2=NC(=O)CC(C)(C(=O)N(CC(=O)NC(C)(C)C)Cc3ccccc3)N2C=C1 (centres undefined) | 39.1% (active)
28 | Cc1c(C)c2ccc(OCC(=O)N3CCN(c4cccc(Cl)c4)CC3)cc2oc1=O | 6.95% (inactive)
29 | Cc1ccc(-c2nn(-c3cccc(F)c3)cc2CNCCc2ccncc2)o1 | 3.67% (inactive)
30 | Cc1ccc(C(=O)OC(C)CN2CCOCC2)cc1 (centres undefined) | -3.53% (inactive)
31 | CC(=O)Oc1ccc(C(C)=O)c2c1OCCO2 | 5.05% (inactive)
32 | CCOC(=O)N1CCN(C(=O)COc2ccc3oc4c(c3c2)CCCC4)CC1 | 0.5% (inactive)
33 | Cc1ccc(S(=O)(=O)c2c(N)n(C)c3nc4ccccc4nc23)cc1 | 195% (active)
34 | COc1cc(NC(=O)c2ccccc2NS(=O)(=O)c2ccc(Cl)s2)cc(OC)c1 | 2.51% (inactive)
35 | C=CCO/N=C/C1=C(O)C(C(=O)OC)C(C)(C)CC1=O (centres undefined) | 0.55% (inactive)
36 | O=C(CNS(=O)(=O)c1ccc2ccccc2c1)Nc1ccc(F)c(F)c1F | 1.83% (inactive)
37 | CC1CC(NC(=O)/C(C#N)=C/c2ccc[nH]2)CC(C)(C)C1 (centres undefined) | -0.18% (inactive)
38 | CCC(=O)Nc1ccc2nc(C)n(Cc3ccccc3Cl)c(=O)c2c1 | -0.06% (inactive)
39 | CC(C)(C)NC(=O)COc1ccc(CNc2ccc3[nH]c(=O)[nH]c3c2)cc1 | 64.6% (active)
40 | CCOC(=O)c1c(C)c(C(=O)NCCc2ccc(S(N)(=O)=O)cc2)c(C)n1CC | -2.42% (inactive)
41 | CCN(CC)c1ccc(NC(=O)C2CCC(CNc3c(N4CCCC4)c(=O)c3=O)CC2)c(C)c1 (centres undefined) | -0.83% (inactive)
42 | O=C(CCS(=O)(=O)Cc1ccccc1F)NCCCN1CCCCC1 | -1.06% (inactive)
43 | COc1ccc(CCNC(=O)c2ccc(NC(=O)CC3SC(N4CCCCC4)=NC3=O)cc2)cc1OC (centres undefined) | 1.72% (inactive)
44 | Cc1csc(/N=C/N(C)C)c1C#N | -1.13% (inactive)
45 | Nc1cccc(-c2cc(-c3ccccc3)nc(-c3cccc(N)c3)n2)c1 | 16.1% (inactive)
46 | O=C1OCCN1C(=O)[C@H]1[C@H](c2ccc(F)cc2)C(c2ccccc2)=NN1c1ccc(Br)cc1 | 42.2% (active)
47 | CC(Oc1ccc2c(-c3ccccc3)cc(=O)oc2c1)C(=O)NC(Cc1c[nH]c2ccccc12)C(=O)O (centres undefined) | -3.79% (inactive)
48 | Fc1ccc(N2N=C(c3cccs3)CC2c2ccco2)c(F)c1 (centres undefined) | 102% (active)

Row | SMILES | inhibition
49 | CCCc1c(C)nc2scc(-c3ccc(Cl)cc3)n2c1=O | 0.91% (inactive)
50 | CC(NC(=O)COc1ccccc1)C(=O)NC1=NCCS1 (centres undefined) | 2.42% (inactive)
51 | CN(C)C(=O)CCC(=O)N1CCCCC1C(=O)Nc1ccc(Oc2ccccc2F)cc1 (centres undefined) | -1.93% (inactive)
52 | COC(=O)c1cc(-c2cccs2)nc2ccccc12 | 31.1% (active)
53 | COc1ccc(C(=O)NC2CCN(C(=O)Nc3ccc(F)cc3)CC2)cc1 | -0.69% (inactive)
54 | COc1ccc(NC(=O)CN(C)C(=O)c2cc(-c3ccc(C)o3)nc3ccccc23)cc1 | 71.2% (active)
55 | C/C(N)=C(/C#N)C(=O)COC(=O)c1cc(-c2ccc(C)cc2)nc2ccccc12 | 0.39% (inactive)
56 | COc1ccc(C2NC(=O)c3ccccc3N2)cc1 (centres undefined) | 67% (active)
57 | O=C(O)c1ccccc1-c1cccc2nncn12 | 4.68% (inactive)
58 | CC(C)N(C(=O)CSc1nc(COc2ccccc2)nc2ccccc12)C(C)C | -0.47% (inactive)
59 | COc1ccc2c(c1)c1ncn(Cc3ccccn3)c(=O)c1n2C | 159% (active)
60 | CN1CCc2c(sc3c2c(NCc2ccco2)nc2nnnn23)C1 | 37.5% (active)
61 | COCCCNC(=O)CCc1nc2cccnc2n1Cc1ccc(OC)cc1 | -2.9% (inactive)
62 | N#Cc1ccc(C(c2ccc(C#N)cc2)n2cncn2)cc1 | 2.3% (inactive)
63 | CC(C)c1ccc(/C=C/C(=O)NCCCN2CCOCC2)cc1 | 0.72% (inactive)
64 | CC(C)(C)C(=O)CSc1nc2ccccc2o1 | 2.23% (inactive)
65 | CCc1c(C)nc2c(OC)cccc2c1Cl | 6.78% (inactive)
66 | N#Cc1c(C(F)(F)F)cc(-c2cccs2)nc1N1CCCCC1 | 11% (inactive)
67 | COc1ccccc1C(=O)COC(=O)CNS(=O)(=O)c1ccc(NC(C)=O)cc1 | 0.46% (inactive)
68 | CCOc1ccc(CCNC(=O)COC(=O)c2c(OC)cccc2OC)cc1OCC | -0.8% (inactive)
69 | Cn1cnnc1Sc1ccc(CN2CCN(C3CCCC3)C(CCO)C2)o1 (centres undefined) | -0.65% (inactive)
70 | COc1ccc(NC(=O)c2sccc2SCC#N)cc1 | 0.88% (inactive)
71 | O=C(c1c(F)cccc1Cl)N1CCN(c2ccccn2)CC1 | 116% (active)
72 | OC[C@@H]1CN(Cc2cccs2)C[C@H](n2cnc3c(NC4CCCC4)ncnc32)O1 | -0.13% (inactive)

Row | SMILES | inhibition
73 | CC1(C)CC(=O)c2cc(OCC(=O)NCC3CCCO3)ccc2O1 (centres undefined) | 78.8% (active)
74 | CCOC(=O)N1CCC(NC(=O)CCc2cn(C)c3ccccc23)CC1 | 8.05% (inactive)
75 | COC(=O)C1=C(N)Oc2cc(C)[nH]c(=O)c2C1c1ccc(Cl)cc1 (centres undefined) | -1.06% (inactive)
76 | CC1(C)Oc2ccc3ccc(=O)oc3c2/C(=C/NCCO)C1=O | 2.48% (inactive)
77 | CCOC(=O)c1c(C)oc2cc(Sc3ccccc3)c(O)c(O)c12 | -6.47% (inactive)
78 | Cc1sc2ccccc2c1CNC[C@H]1O[C@@H](n2ccc(=O)[nH]c2=O)[C@H](O)[C@@H]1O | 1.01% (inactive)
79 | CCc1nc2ccccc2c(C(=O)OC2CCCCC2=O)c1C (centres undefined) | 0.09% (inactive)
80 | CCOc1ccc(OCC)c(NC(=O)C(NS(=O)(=O)c2ccc3c(c2)oc(=O)n3C)C(C)C)c1 (centres undefined) | 0.18% (inactive)
81 | Cc1oc(-c2ccccc2F)nc1CS(=O)CC(=O)NCCN1CCCCC1C (centres undefined) | -1.66% (inactive)
82 | CCOC(=O)c1cc(C)sc1NC(=O)C1CCC1 | 4.25% (inactive)
83 | CCOC(=O)C1CCCN(C(=O)c2ccc(CS(=O)(=O)c3ccc(Br)cc3)o2)C1 (centres undefined) | 1.86% (inactive)
84 | CCC(=O)Nc1ccccc1C(=O)N1CCN(Cc2ccccc2)CC1 | 1.09% (inactive)
85 | COc1ccccc1N(CC(=O)NC1CCCC1)C(=O)C1(C)CC(=O)N=C2C=CC(C)=CN21 (centres undefined) | 123% (active)
86 | CC(=O)NC(NC(=S)Nc1c(C)n(C)n(-c2ccccc2)c1=O)C(Cl)(Cl)Cl (centres undefined) | 4.91% (inactive)
87 | Cc1cc(Nc2cc(N3CCN(C)CC3)nc(Sc3ccc(NC(=O)C4CC4)cc3)n2)n[nH]1 | 0.5% (inactive)
88 | COCC(=O)N(C)[C@H]1C[C@H]2c3cc(Oc4ccccc4C)ccc3CCN2C(=O)[C@H]1[C@H](C)O | 0.95% (inactive)
89 | N#Cc1c(-c2ccccc2)c(-c2ccccc2)n[nH]c1=O | -6.25% (inactive)
90 | O=C(COC(=O)CCCN1C(=O)c2cccc3cccc(c23)C1=O)NC1CCS(=O)(=O)C1 (centres undefined) | 45.1% (active)
91 | COc1ccc(NC(=O)C2Cc3c(-c4ccc5c(c4)OCO5)ccnc3O2)cn1 (centres undefined) | 64.8% (active)
92 | Nc1c(N(CCO)C(=O)C2CCCCC2)c(=O)[nH]c(=O)n1Cc1ccccc1 | 5.19% (inactive)
93 | CCOC(=O)c1ccc(-c2ccc3ncnc(N(C)Cc4sccc4C)c3c2)o1 | 171% (active)
94 | CC(C(=O)N1CCN(c2ccccc2F)CC1)c1ccc([N+](=O)[O-])cc1 (centres undefined) | -0.87% (inactive)
